Inconclusive results are not listed. Where a call stands in place of a potency, no number is given. Calls of active or inactive are those of the source. Calls follow the shape of the dose curve; as a rule, active = well fitted activation curve with a large enough effect in the repeat runs; inconclusive = weak or mixed curves; inactive = flat fitted curve, though single readings scatter.
Potency is read from the fitted curve at half-maximal effect.

The test is described as follows: A CellTox Green Cytotoxicity Assay to monitor cytotoxicity in HEK293 cells - 16 hour (AID 1224888). Also: nearly all actives have a fitted effect of over 35% in size. Particulars: CellTox Green fluorescence; series mostly up to 76.8 µM. From the text:
National Center for Advancing Translational Sciences [NCATS]
NIH Chemical Genomics Center [NCGC]
U.S. Environmental Protection Agency [EPA]
National Institutes of Environmental Health Sciences [NIEHS]
National Toxicology Program [NTP]
Cell-based models are critical for drug discovery. Determining the natural cytotoxic effects resulting from test compounds is an essential research activity. A CellTox Green Cytotoxicity Assay to monitor cytotoxicity in real time of continues cell culture during 40 hours of the compound treatment was used to screen Tox21 10K library compounds in Hek293 cells. CellTox Green Cytotoxicity Assay is a nonlytic, homogeneous, biofluorescent method to measure cytotoxicity in cell culture after experimental manipulation. The assay system uses a proprietary asymmetric cyanine dye that is excluded from viable cells but preferentially stains the dead cell's DNA. […] Viable cells produce no appreciable increases in fluorescence. Therefore, the fluorescence signal produced by the binding interaction with dead cell DNA is proportional to cytotoxicity.
The mixture of Hek293 cell suspension and reagents were dispensed at 600cells/6 ul/well in 1536-well tissue culture treated black solid bottom plates using a Multidrop dispenser. After the assay plates were incubated at a 37 C/5% CO2 incubator for 5 hours, 23 nL of compounds dissolved in DMSO, positive and negative controls was transferred to the assay plate by a pintool work station. The plates were incubated at 37 C for 40 hours. The fluorescence intensity were measured at 0h, 8h, 16h, 24h, 32h and 40h time points using ViewLux plate reader during compound treatment.
Take `O=C1OCc2ccccc21`: the Potency result is “inactive”.
With `Nc1ccc2c(S(=O)(=O)O)cccc2c1S(=O)(=O)O` the entry was “inactive”; with `COCCC(=O)OC`, “inactive”.
With `O=C(NCc1ncc(C(F)(F)F)cc1Cl)c1c(Cl)cccc1Cl` the entry was “inactive”; with `Cc1ccc2sc3cccc(C)c3c2c1`, “inactive”.
With `c1ccc(C[P+](c2ccccc2)(c2ccccc2)c2ccccc2)cc1`, the Potency result was “inactive”.
In the case of `C=CCc1cc(S(=O)(=O)c2ccc(O)c(CC=C)c2)ccc1O`, the Potency result was “inactive”.
With `Cc1ccc(N=Nc2c(O)ccc3ccccc23)c(C)c1` the entry was “inactive”; with `Cc1cccc(C)c1C`, “inactive”; with `CC/C(=C(/c1ccc(O)cc1)c1ccc(OCCN(C)C)cc1)c1ccccc1`, 28.8 µM (active).
Turning to `CN1CCN(CCCN2c3ccccc3Sc3ccc(C(F)(F)F)cc32)CC1`, the Potency is 23.9 µM (active).
As for `NC(=O)c1ccccc1Cl`, the Potency entry is “inactive”.
As to `CC1=CC[C@@H](C(C)(C)O)CC1`, the Potency result is “inactive”.
In the case of `CC(C)=NNC(N)=S`, the Potency result was “inactive”.
With `Oc1ccc(C2(c3ccc(O)c(C4CCCCC4)c3)CCCCC2)cc1C1CCCCC1`, the Potency entry is “inactive”.
With `Nc1c(Br)cc([N+](=O)[O-])cc1Br` the entry was “inactive”; with `CC(=O)Nc1ccc(N=Nc2cc(C)ccc2O)cc1`, “inactive”; with `Cc1ccc2nc(-c3ccc(N)cc3)sc2c1S(=O)(=O)O`, “inactive”.
With `Clc1cccc(Cl)n1`, the Potency entry is “inactive”.
With `CCCCC/C=C\C=C\C(=O)OCC` the entry was “inactive”; with `CSc1nnc(C(C)(C)C)c(=O)[nH]1`, “inactive”.
With `CCC(C)(C)c1ccc(CC(C)CN2C[C@@H](C)O[C@@H](C)C2)cc1` (stereo not given in full) the figure was 23.9 µM (active).
As for `C=C(C)CCO`, the Potency entry is “inactive”.
With `CCCOC(=O)c1ccc(O)cc1`, the Potency entry is “inactive”.
As to `Cn1ccnc1`, the Potency result was “inactive”.
With `O[Si](c1ccccc1)(c1ccccc1)c1ccccc1`, the Potency entry is “inactive”.
With `CC(C)(C)C1=CC(=O)C(C(C)(C)C)=CC1=O`, the Potency entry was “inactive”.
With `CN[C@H]1CC[C@@H](c2ccc(Cl)c(Cl)c2)c2ccc(S(N)(=O)=O)cc21`, the Potency is 24.5 µM (active).
In the case of `CN1CCN(CCCN2c3ccccc3Sc3ccc(Cl)cc32)CC1`, the Potency result was “inactive”.
For the molecule `CN1CCN(c2ccccc2/C=C2\SCCN(c3ccc(Cl)c(Cl)c3)C2=O)CC1`, the Potency was 49 µM (active).
On to `c1ccc(-c2ccc(C(c3ccccc3)n3ccnc3)cc2)cc1` (stereo not given), for which the Potency entry is “inactive”.
Consider `CCN(CC)c1ccc(C=O)cc1`, for which the Potency entry is “inactive”.
On to `CCOC=C(C(=O)OCC)C(=O)OCC`, for which the Potency entry is “inactive”.
On to `CCCCCCCCCCCCCCCCC(C(=O)O)C(O)(CC(=O)O)C(=O)O` (stereo not given), for which the Potency entry was “inactive”.
As to `CCCC(=O)c1cc(O)c(O)cc1O`, the Potency entry was “inactive”.
Turning to `CC(=O)CC(N)=O`, the Potency result is “inactive”.
As for `C=CC(C)(C)O`, the Potency entry was “inactive”.
With `CC1(C)[C@H](C(=O)OCc2cccc(Oc3ccccc3)c2)[C@@H]1C=C(Cl)Cl` the entry was “inactive”; with `Cc1cc(Br)ccc1NC(=O)CCl`, “inactive”.
On to `CN(C)CCOc1ccc(/C(=C(/CCCl)c2ccccc2)c2ccccc2)cc1`, for which the Potency was 45.8 µM (active).

Values taken from PubChem BioAssay (Tox21).
